# Values joined by “and” are separate entries in the source; they are usually repeats but may differ in a detail not shown here. Equal values may be shown once. Values without a mark were called inactive. The list shows a part of the results. Active and inactive are the calls of the source. Unless noted, no stated cut-off is given here; in the data, active means inhibition above about 30%; inactive means the rest.
# Experiments:
# [1] = biological target: Toll-like receptor 9 (Homo sapiens) (UniProt Q9NR96); experiment: disruptors of TLR9 binding to MyD88 – cell-based, CHO, BLA complementation, fluorescence, triplicate, confirmation (AID 540250;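 active means mean inhibition across three repeats above about 21% taken from the earlier screen, limit read from the data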;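 further: blue over green emission ratio reports constitutive TLR9 MyD88 association via BLA complementation; 0% = DMSO vehicle wells and 100% = clavulanate BLA inhibitor wells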); settings: CCF4 FRET ratio, at 4.98 µM, active compounds read high
# [2] = BLA reporter readout interference – cell-based, fluorescence, artefact control for TLR9-MyD88 binding inhibitor project (AID 540251;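 active means mean inhibition above a 50% cutoff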;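 further: counterscreen of TLR9-MyD88 hits on CMV-driven BLA in CHO-K1 cells; 0% = DMSO alone and 100% = clavulanate blocking BLA; higher means less blue over green ratio so more BLA blockade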); settings: CHO-BLA cells, CCF4 FRET ratio, at 4.98 µM, active compounds read high
# [3] = CHO cell viability loss – luminescence, single concentration, cytotoxicity control for TLR9-MyD88 binding inhibitor project (AID 588336; in the data active means inhibition above about 11%); settings: TLR9-MyD88 CHO cells cytotoxicity, at 4.98 µM, active compounds read high
# [4] = biological target: Receptor-interacting serine/threonine-protein kinase 2 (Homo sapiens) (UniProt O43353); experiment: inhibitors of RIPK2 association with NOD2 – fluorescence, CHO cells, BLA complementation, triplicate, confirmation (AID 624370;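 active means mean inhibition across replicates above a set limit taken from the earlier primary screen, cut at about 21% in these data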;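 further: 0% = DMSO-only wells and the high end = clavulanate BLA-blocked wells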); settings: CCF4 FRET, at 4.98 µM, active compounds read high
# [5] = BLA reporter readout interference – cell-based, CHO-K1 CMV-bla, CCF4 FRET, fluorescence, artefact control for NOD2-RIPK2 interaction inhibitor project, confirmation (AID 624371;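 active means mean inhibition above the low-control mean inhibition plus three low-control SD, cut at about 11% in these data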;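 further: 0% = DMSO only wells and 100% = clavulanate high control wells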); settings: CCF4 FRET ratio, counterscreen, at 4.98 µM, active compounds read high
# [6] = biological target: Serine protease HTRA1 (Homo sapiens) (UniProt Q92743); experiment: confirming inhibition of human HTRA1 – biochemical, fluorescence polarization, confirmation (AID 540248;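 active means mean inhibition over three repeats above a set limit taken from the earlier primary screen, cut at about 37% in these data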;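 further: 0% = HTRA1 with DMSO and 100% = wells lacking HTRA1; inhibitors block probe binding so polarization drops and inhibition rises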); settings: recombinant HTRA1, FP-rhodamine activity-based probe, at 5.96 µM, active compounds read high
# [7] = biological target: Nuclear receptor coactivator 3 (Homo sapiens) (UniProt Q9Y6Q9); experiment: NCOA3 GAL4-fusion reporter inhibition – cell-based, luminescence, quadruplicate, confirmation (AID 588792;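 active means mean inhibition over 43.08%, the solvent-only control mean plus 3 SD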;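 further: 0% = DMSO treated cells and 100% = gossypol at 36 µM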); settings: HEK293 GAL4-SRC3 luciferase reporter, at 3.6 µM, active compounds read high
# [8] = tested on: transactivating tegument protein VP16 (Human herpesvirus 1), Gal4-VP16 luciferase reporter; experiment: repression of VP16-driven luciferase reporter – cell-based, luminescence, high throughput, counter-screen for SRC3 inhibitor project (AID 588794); settings: mammalian cells, at 3.6 µM, active compounds read high
# Chain of Receptor-interacting serine/threonine-protein kinase 2 (Homo sapiens) (O43353 whole entry, looked up): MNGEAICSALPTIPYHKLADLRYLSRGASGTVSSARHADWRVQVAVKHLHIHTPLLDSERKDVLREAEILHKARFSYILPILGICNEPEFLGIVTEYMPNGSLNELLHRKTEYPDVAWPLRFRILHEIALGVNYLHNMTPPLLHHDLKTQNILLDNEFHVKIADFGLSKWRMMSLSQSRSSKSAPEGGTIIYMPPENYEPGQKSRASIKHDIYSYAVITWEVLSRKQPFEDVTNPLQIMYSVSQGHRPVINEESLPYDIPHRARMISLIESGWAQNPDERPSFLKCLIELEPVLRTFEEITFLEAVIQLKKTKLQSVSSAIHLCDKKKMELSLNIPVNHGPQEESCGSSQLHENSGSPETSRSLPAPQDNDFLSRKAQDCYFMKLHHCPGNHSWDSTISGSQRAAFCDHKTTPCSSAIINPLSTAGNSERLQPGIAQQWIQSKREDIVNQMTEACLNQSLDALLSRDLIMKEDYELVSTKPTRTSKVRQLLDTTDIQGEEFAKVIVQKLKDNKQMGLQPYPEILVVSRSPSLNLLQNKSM
# Chain of Toll-like receptor 9 (Homo sapiens) (Q9NR96 whole entry, looked up): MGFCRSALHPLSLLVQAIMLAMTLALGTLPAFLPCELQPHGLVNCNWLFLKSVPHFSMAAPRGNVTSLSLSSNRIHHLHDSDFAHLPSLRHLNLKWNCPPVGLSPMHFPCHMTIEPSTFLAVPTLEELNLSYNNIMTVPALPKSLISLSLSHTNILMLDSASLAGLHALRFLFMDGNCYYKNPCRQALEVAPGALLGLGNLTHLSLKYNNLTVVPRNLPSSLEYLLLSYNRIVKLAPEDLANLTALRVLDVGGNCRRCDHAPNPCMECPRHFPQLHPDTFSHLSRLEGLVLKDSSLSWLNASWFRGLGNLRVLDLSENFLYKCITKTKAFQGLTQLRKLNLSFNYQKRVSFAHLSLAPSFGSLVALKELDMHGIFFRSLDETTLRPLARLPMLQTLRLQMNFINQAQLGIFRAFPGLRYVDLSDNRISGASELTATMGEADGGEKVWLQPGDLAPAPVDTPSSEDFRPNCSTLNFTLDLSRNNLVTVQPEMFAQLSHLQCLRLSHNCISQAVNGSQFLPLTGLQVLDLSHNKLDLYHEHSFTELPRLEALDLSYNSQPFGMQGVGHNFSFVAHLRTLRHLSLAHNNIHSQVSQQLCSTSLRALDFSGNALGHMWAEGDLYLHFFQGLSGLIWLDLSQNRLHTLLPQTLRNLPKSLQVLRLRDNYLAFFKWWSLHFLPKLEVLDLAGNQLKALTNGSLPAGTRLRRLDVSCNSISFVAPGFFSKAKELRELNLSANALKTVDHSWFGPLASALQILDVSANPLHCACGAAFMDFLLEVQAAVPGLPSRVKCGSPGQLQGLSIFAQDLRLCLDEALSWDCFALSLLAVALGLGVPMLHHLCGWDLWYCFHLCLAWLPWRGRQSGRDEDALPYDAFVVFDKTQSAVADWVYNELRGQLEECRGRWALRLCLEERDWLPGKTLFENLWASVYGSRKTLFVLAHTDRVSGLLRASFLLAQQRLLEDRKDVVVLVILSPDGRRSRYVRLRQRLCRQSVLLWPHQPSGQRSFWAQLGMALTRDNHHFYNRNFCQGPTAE
# Chain of Nuclear receptor coactivator 3 (Homo sapiens) (Q9Y6Q9 whole entry, looked up, the tested form may be a part): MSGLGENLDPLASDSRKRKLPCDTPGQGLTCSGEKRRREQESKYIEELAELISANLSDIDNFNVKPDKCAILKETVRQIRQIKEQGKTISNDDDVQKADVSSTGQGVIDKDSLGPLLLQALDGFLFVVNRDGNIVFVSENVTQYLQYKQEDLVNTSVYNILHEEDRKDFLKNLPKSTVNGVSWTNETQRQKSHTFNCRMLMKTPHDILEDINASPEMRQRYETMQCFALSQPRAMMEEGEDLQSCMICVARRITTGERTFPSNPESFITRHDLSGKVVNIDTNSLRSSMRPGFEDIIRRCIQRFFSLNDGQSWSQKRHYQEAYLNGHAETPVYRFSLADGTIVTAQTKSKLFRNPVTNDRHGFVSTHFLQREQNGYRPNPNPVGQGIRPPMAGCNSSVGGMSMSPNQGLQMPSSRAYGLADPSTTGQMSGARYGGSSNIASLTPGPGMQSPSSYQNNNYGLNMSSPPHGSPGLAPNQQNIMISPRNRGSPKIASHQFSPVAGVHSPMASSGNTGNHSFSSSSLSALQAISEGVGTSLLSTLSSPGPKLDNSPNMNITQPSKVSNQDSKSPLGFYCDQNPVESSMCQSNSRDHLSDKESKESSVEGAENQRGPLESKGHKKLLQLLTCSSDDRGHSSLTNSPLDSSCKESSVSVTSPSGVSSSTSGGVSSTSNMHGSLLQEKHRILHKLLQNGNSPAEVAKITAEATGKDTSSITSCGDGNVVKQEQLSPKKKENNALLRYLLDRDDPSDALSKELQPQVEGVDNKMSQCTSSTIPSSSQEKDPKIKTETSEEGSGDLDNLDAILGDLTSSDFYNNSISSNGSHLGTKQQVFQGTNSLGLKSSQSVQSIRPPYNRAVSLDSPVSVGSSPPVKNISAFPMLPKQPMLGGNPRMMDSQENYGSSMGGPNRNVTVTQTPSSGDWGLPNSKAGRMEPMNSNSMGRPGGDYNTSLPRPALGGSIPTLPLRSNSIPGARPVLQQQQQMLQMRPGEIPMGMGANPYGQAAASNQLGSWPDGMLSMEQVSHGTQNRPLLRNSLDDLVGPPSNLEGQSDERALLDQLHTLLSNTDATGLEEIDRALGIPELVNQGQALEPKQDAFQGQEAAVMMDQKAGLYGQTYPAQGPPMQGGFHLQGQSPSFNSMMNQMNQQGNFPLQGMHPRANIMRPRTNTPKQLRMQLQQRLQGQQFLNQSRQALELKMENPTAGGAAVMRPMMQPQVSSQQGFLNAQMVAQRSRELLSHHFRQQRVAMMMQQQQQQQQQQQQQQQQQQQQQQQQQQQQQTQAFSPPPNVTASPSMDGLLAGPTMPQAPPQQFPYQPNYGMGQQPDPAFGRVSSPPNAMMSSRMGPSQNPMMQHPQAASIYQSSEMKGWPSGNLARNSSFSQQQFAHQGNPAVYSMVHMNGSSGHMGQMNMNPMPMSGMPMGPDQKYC
structure (smiles),measurement,setting,value
COc1cc(C(=O)N2C(=O)c3cccc(N)c3C2=O)cc(OC)c1OC,inhibition,[1],11.4%
same,inhibition,[2],13.3%
same,inhibition,[3],1.27%
COc1ccc(-c2cc(C(F)(F)F)nc(S(C)(=O)=O)n2)cc1OC,inhibition,[1],28.8% (active)
same,inhibition,[2],5.84%
same,inhibition,[3],85.2% (active)
same,inhibition,[4],42.1% (active)
same,inhibition,[5],14.4% (active)
Cc1cc2oc3ccc(NCCC4CCCN4C)cc3c(=O)c2cc1C (stereo unspecified),inhibition,[1],19.1%
same,inhibition,[2],16.7%
same,inhibition,[3],31% (active)
same,inhibition,[4],42.8% (active)
same,inhibition,[5],38.5% (active)
COc1ccccc1CSc1ncc(-c2ccc([N+](=O)[O-])cc2)[nH]1,inhibition,[1],5.87%
same,inhibition,[2],9.21%
same,inhibition,[3],2.09%
same,inhibition,[4],28.2% (active)
same,inhibition,[5],21.9% (active)
NC(=O)NC(=O)C(OC(=O)CCNS(=O)(=O)c1ccccc1)c1ccccc1 (stereo unspecified),inhibition,[6],23.1%
COc1ccc(-c2nc3cnccn3c2NC2CCCCC2)cc1-c1cccc(Cl)c1,inhibition,[1],25.7% (active)
same,inhibition,[2],29.5%
same,inhibition,[3],-0.82%
same,inhibition,[4],39.6% (active) and 39.4% (active)
same,inhibition,[5],49.6% (active) and 50.5% (active)
O=c1[nH]c(=O)n(C2CC(O)C(CO)O2)cc1I (stereo unspecified),inhibition,[7],23.1%
same,inhibition,[8],11.8%
Cc1ccc(/C=C/C(O)=C2/C(=O)N(C)C3(C)CC2c2ccccc2O3)cc1 (stereo unspecified),inhibition,[7],20.3%
same,inhibition,[8],30.3% (active)
CNC(=O)c1ccc(-c2sc3nc(N4CCOCC4)c4c(c3c2N)CC(C)(C)OC4)o1,inhibition,[7],3.63%
same,inhibition,[8],-22.1%
CCCCC(O)(CCCC)C(=O)NN(C(=O)OCC)c1ccccc1,inhibition,[7],11.9%
same,inhibition,[8],14.8%
Cc1ccc(-n2cccn2)c(CN2CCCC(C(=O)c3sccc3C)C2)c1 (stereo unspecified),inhibition,[7],18.9%
same,inhibition,[8],32.1% (active)
CC(C)[C@@H]1CC[C@@H](C)C[C@H]1OC(=O)C[n+]1cc(-c2ccc(Cl)cc2)n2c1CCCCC2,inhibition,[7],10.3%
same,inhibition,[8],20.6%
